In PubChem BioAssay (NCI):
About 83,000 compounds went through this panel and 20% of them were active in at least one assay; those are over-represented in the sample as a whole.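 Cell lines were cultured in 96-well plates, exposed to a single compound concentration, and assessed for percent growth 48 hours later.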 A number with no mark means an inactive call. The source made the active and inactive calls. The calls were made as follows: active = growth percent below 10; inactive = the rest.

System: MDA-MB-468 breast
Assay: NCI-60 one-dose screen, 48 h (100 = growth as untreated, 0 = no growth, -100 = all killed)
Details: 10 µM unless noted

| Compound | growth |
| --- | --- |
| CC1(C)CCC[C@]23C(=O)O[C@](O)(C(=O)C4=C[C@@](C)(/C=C/CCCc5ccc6ccc7cccc8ccc5c6c78)CC[C@@]42O)[C@@H]13 | -70% (active) |
| C=C1C(=O)O[C@H]2[C@H]1CC/C(CNC(=O)c1cc3cc(OC)ccc3[nH]1)=C\CC[C@@]1(C)O[C@@H]21 | -67.7% (active) |
| CN(C)c1nc2c(N)ncnc2n1C1OC(CO)C(O)C1O (stereo unspecified) | 102% |
| O=C(NC[C@H](O)CN1CCc2ccccc2C1)c1cc(NC2COC2)ncn1 | 115% |
| O=C(COc1ccc(/C=C2\C(=O)Nc3ccc(Cl)cc32)cc1)Nc1ccc(Cl)cc1 | 87.6% |
| COc1cc2oc(-c3cccc(C(=O)Nc4ccc5c(c4)OCO5)c3)cc(=O)c2c(O)c1OC | 54.6% |
| O=C(NCc1ccccc1)c1ccc2c(c1)NC(=O)[C@@H]1CCCN21 | 103% |
| Cc1ccc(/C=C(/C#N)n2nnc3cccc(F)c32)cc1 | -16.1% (active) |
| C=CC(=O)Nc1cccc(Nc2nc(Nc3ccc(OCCOC(F)F)cc3)ncc2F)c1 | -27.9% (active) |
| COc1ccc2c(c1)N(CCO)C1=C(C(=O)OC1)C2c1cccc(F)c1 (stereo unspecified) | 7.89% (active) |
| N/C(=N\c1nc2c(Cl)cc(Cl)cc2s1)C(Cl)(Cl)Cl | -48.6% (active) |
| CCc1ccc(Cc2cnc(NC(=O)c3cc(C)oc3C)s2)cc1 | 9.5% (active) |
| O=C(/C=C1\C=CN(CCCCF)c2ccccc21)n1ccc2ccccc21 | 91.2% |
| O=S(=O)(Nc1ccc2c(c1)OCO2)c1ccc(-c2cnc(C3CC3)o2)cc1 | -3.85% (active) |
| C[N+](C)(C)CCCCCCCCCC[N+](C)(C)C | 79.6% |
| CC(=O)Cc1nsc(NC(=O)c2cc(-c3cc(Cl)ccc3Cl)oc2C)n1 | 100% |
| CNC(=O)c1cc(Oc2ccc3c(c2)sc2nc(-c4cc(C(F)(F)F)cc(C(F)(F)F)c4)cn23)ccn1 | 4.64% (active) |
| NS(=O)(=O)c1ccc(Nc2nc(N/N=C/c3c[nH]c4ccccc34)nc(Nc3ccccc3)n2)cc1 | 52.7% |

| Compound | growth |
| --- | --- |
| COc1ccc(-c2nc3sccn3c2-c2ccnc(NCCCNS(=O)(=O)c3ccc(F)cc3)n2)cc1 | 6.78% (active) |
| Cc1nn(-c2ccccc2)c(Cl)c1/C=N\N=c1/sc2ccccc2n1C | 113% |
| COc1cnc2c(c1)C(=O)c1c-2n(CCCBr)c(=O)c2cc([N+](=O)[O-])ccc12 | -15.8% (active) |
| O=C(CCN1CCCC1)Nc1ccc2c(NCCCc3ccccc3)c3ccccc3nc2c1 | -38.5% (active) |
| C/C(N)=C(\C#N)C(=O)c1ccccc1 | 97.7% |
| Cc1cccc(C)c1NC(=O)c1sc2nc3c(cc2c1N)C(=O)CCC3 | 34.3% |
| CCCCCC(C)(O)C(C(=O)O)c1ccccc1 (stereo unspecified) | 108% |
| O=c1c2ccccc2c(=O)c2c1sc1c(=O)c3ccc(O)cc3c(=O)c12 | -43.6% (active) |
| COc1cc(/C=C2\CCC/C(=C\c3ccc(OCC4CO4)c(OC)c3)C2=O)ccc1OCC1CO1 (stereo unspecified) | 20.1% |
| c1ccc2c(c1)nc(-n1ccnc1)c1nc3ccccc3n12 | 76% |
| COc1cccc2c1CN(C(=O)c1ccc(O)c(C(=O)N3Cc4ccc(OCCC[P+](c5ccccc5)(c5ccccc5)c5ccccc5)cc4C3)c1)C2 | -2.86% (active) |
| Nc1nc(Nc2ccccc2)n[nH]1 | 120% |
| CCOC(=O)/C(=C\c1ccc2ccccc2c1)P(=O)(OCC)OCC | -13.1% (active) |
| O=C(CCN1CCCC1)Nc1ccc2c(NCc3ccc(F)cc3)c3ccccc3nc2c1 | -46.1% (active) |
| O=C(c1ccccc1)c1c(/C=C/c2ccccc2)nc2ccccc2c1/C=C/c1ccc(Br)cc1 | 94.3% |
| Cc1ccc([N+](=O)[O-])cc1Br | 98.1% |
| CC(=O)NCC(=O)Nc1ccc(-c2nnc3ccccn23)nc1.CC(=O)NCC(=O)Nc1ccc(-c2nnc3ccccn23)nc1.[Pt+2] | 116% |
| NC(=S)N/N=C1\CCCC(C(F)(F)F)C1 (stereo unspecified) | 31.3% |
